# Measured values published in PubChem BioAssay AID1211 (NMMLSC, 2008).
# Calls of active or inactive are those of the source. No rule for the calls is given here.
# Target: Estrogen receptor (Homo sapiens) (UniProt P03372)
# Experiment: displacement of fluorescent estrogen from ERalpha – cell-based, Cos7 ERalpha-GFP, flow cytometry, primary screen (AID 1211);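 also: 0% = DMSO vehicle wells and 100% = no E2-Alexa633 signal left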
# Conditions: fluorescent ligand competition, at 10 µM, stronger effect = higher value
# Estrogen receptor (Homo sapiens), sequence (P03372 whole entry, looked up): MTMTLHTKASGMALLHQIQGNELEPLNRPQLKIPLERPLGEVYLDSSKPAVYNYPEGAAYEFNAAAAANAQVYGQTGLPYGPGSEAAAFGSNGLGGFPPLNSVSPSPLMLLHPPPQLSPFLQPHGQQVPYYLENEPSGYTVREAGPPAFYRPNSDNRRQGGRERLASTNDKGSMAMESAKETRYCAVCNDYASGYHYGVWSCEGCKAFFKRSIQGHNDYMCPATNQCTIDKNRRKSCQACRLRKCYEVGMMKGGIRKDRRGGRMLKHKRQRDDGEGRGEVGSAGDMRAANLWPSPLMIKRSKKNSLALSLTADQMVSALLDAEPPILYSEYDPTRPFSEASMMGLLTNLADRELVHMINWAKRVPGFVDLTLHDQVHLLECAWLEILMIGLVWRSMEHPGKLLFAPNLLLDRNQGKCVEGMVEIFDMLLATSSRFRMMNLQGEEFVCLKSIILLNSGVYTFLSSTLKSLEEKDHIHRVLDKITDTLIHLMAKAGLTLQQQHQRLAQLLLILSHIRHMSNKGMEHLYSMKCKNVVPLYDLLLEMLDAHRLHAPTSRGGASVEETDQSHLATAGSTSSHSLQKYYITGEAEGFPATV
row,SMILES,inhibition of ligand binding
1,COc1ccc(-c2nc(C(N)=O)c3[nH]c(=O)n(-c4cccc(Cl)c4)c3n2)cc1OC,0% (inactive)
2,Cc1ccc(-c2nn(-c3ccccc3)cc2CSC(=N)N)cc1,26% (inactive)
3,COc1ccc(OC)c(C(=O)CSc2nnc(-c3ccc(OC)c(OC)c3)o2)c1,23% (inactive)
4,O=c1[nH]cnc2c1sc1nc3c(c(-c4ccc(Cl)cc4)c12)CCC3,41% (inactive)
5,COc1ccc(N2C(=O)c3ccccc3NC2c2ccc(OC)c(COc3ccccn3)c2)cc1 (configuration not stated),0% (inactive)
6,COc1ccc(C2C=C(c3ccc(Cl)cc3)Nc3nc(NC(C)=O)nn32)cc1 (configuration not stated),42% (inactive)
7,CCCN(CCC)S(=O)(=O)c1ccc(NC(=O)Cc2cccs2)cc1,34% (inactive)
8,Cc1c2cc(O)c(=O)cc-2oc2cc(O)c(O)cc12,31% (inactive)
9,O=C1/C(=C\c2ccco2)SC(=S)N1c1ccc(O)cc1,61% (inactive)
10,Oc1cccc(-c2nc3ccc4ccccc4c3c3c2CCC3)c1,33% (inactive)
11,CCc1ccc2[nH]c(=O)c(C3C(C#N)=C(N)Oc4c3ccc3cccnc43)cc2c1 (configuration not stated),30% (inactive)
12,O=C(O)c1ccc2c(c1)-c1nc3ccccc3n1C2=O,32% (inactive)
13,C/C(N)=C(/C#N)C(=O)CSc1nnc(Nc2cccc(C)c2C)s1,32% (inactive)
14,O=C(OCC(=O)N1CCN(C(=O)c2ccco2)CC1)c1cc(-c2ccco2)nc2ccccc12,34% (active)
15,O=S(=O)(c1cccc(-c2cn3cccnc3n2)c1)N1CCCCCC1,25% (inactive)
16,Cn1ccnc1SCC(=O)Nc1ccc2nc(SCC(=O)NC3CC3)sc2c1,30% (active)
17,Cc1ccccc1Nc1nnc(SCC(=O)NCc2ccco2)s1,40% (inactive)
18,NC(=O)c1c(NC(=O)c2cccs2)sc2c1CCCCCC2,0% (inactive)
19,Cc1cc(C(=O)Nc2sc3c(c2C#N)CCC3)no1,46% (active)
20,COc1cc2cc(C(c3nnnn3C3CCCC3)N3CCc4ccccc43)c(=O)[nH]c2cc1OC (configuration not stated),36% (inactive)
21,CCOC(=O)C1=C(O)/C(=C\c2ccc(CNC(=O)C(=O)Nc3ccccc3)o2)N=C1C,24% (inactive)
22,NC(=S)n1[nH]c(-c2ccc([N+](=O)[O-])cc2)c(N=Nc2ccc(O)cc2)c1=O,10% (inactive)
23,O=C1Nc2ccccc2SC(c2ccccc2)C1O (configuration not stated),26% (inactive)

# Same assay, conditions: fluorescent ligand competition, binding inhibition, at 0.1 µM, stronger effect = higher value
row,SMILES,inhibition of ligand binding [%]
1,CCn1c(SCC(=O)Nc2ccc3c(c2)oc2ccccc23)nnc1-c1ccc(N)cc1,10
2,CCc1nc(N)nc(N)c1-c1ccc(Cl)cc1,25
3,C/C(N)=C(/C#N)C(=O)CSc1nnc(Nc2ccccc2C)s1,18
4,CC1CCc2c(sc(NC(=O)c3ccc(Cn4cc([N+](=O)[O-])cn4)o3)c2C#N)C1 (configuration not stated),39
5,COc1ccccc1/C=c1\sc2nc(-c3ccco3)nn2c1=O,25
6,Cc1ccc(-c2cc(C(=O)NCc3ccco3)c3ccccc3n2)o1,58
7,COc1ccc(/C=N/NC(=O)c2nc(-c3ccccc3)cc(-c3ccccc3)n2)cc1O,97
8,COc1cccc([C@@H]2Oc3ccc(OC)cc3C(=O)[C@H]2O)c1,43
9,c1coc(-c2nnc3sc(Cc4cccs4)nn23)c1,14
10,CCCCNS(=O)(=O)c1ccc(NC(=O)C(Sc2ccccc2)c2ccccc2)cc1 (configuration not stated),21
11,ON=C1/C(=N\O)CC2(C/C1=N/O)OCCO2,48
12,COc1ccc2nc3oc(C(=O)N4CCN(c5cccc(C(F)(F)F)c5)CC4)cc3cc2c1,19
13,COc1ccccc1NC(=O)c1ccccc1NC(=O)c1cc(Cl)ccc1NC(=O)c1ccco1,3
14,Cc1cc(C)nc(NC(=O)CSc2nn(C)c(=S)s2)n1,34
15,Cc1noc(C)c1S(=O)(=O)N(CC(=O)O)c1ccc2c(c1)OCO2,3
16,CCOc1ccc(CC2S/C(=N/c3ccccn3)NC2=O)cc1 (configuration not stated),2
17,COc1ccc(-c2nc(C(N)=O)c3[nH]c(=O)n(-c4cccc(Cl)c4)c3n2)cc1OC,6
18,Cc1ccc(-c2nn(-c3ccccc3)cc2CSC(=N)N)cc1,39
19,COc1ccc(OC)c(C(=O)CSc2nnc(-c3ccc(OC)c(OC)c3)o2)c1,58
20,O=c1[nH]cnc2c1sc1nc3c(c(-c4ccc(Cl)cc4)c12)CCC3,9

row,SMILES,inhibition of ligand binding [%]
1,COc1ccc(N2C(=O)c3ccccc3NC2c2ccc(OC)c(COc3ccccn3)c2)cc1 (configuration not stated),22
2,COc1ccc(C2C=C(c3ccc(Cl)cc3)Nc3nc(NC(C)=O)nn32)cc1 (configuration not stated),22
3,CCCN(CCC)S(=O)(=O)c1ccc(NC(=O)Cc2cccs2)cc1,18
4,Cc1c2cc(O)c(=O)cc-2oc2cc(O)c(O)cc12,51
5,O=C1/C(=C\c2ccco2)SC(=S)N1c1ccc(O)cc1,31
6,Oc1cccc(-c2nc3ccc4ccccc4c3c3c2CCC3)c1,21
7,CCc1ccc2[nH]c(=O)c(C3C(C#N)=C(N)Oc4c3ccc3cccnc43)cc2c1 (configuration not stated),37
8,O=C(O)c1ccc2c(c1)-c1nc3ccccc3n1C2=O,5
9,C/C(N)=C(/C#N)C(=O)CSc1nnc(Nc2cccc(C)c2C)s1,16
10,O=C(OCC(=O)N1CCN(C(=O)c2ccco2)CC1)c1cc(-c2ccco2)nc2ccccc12,77
11,O=S(=O)(c1cccc(-c2cn3cccnc3n2)c1)N1CCCCCC1,48
12,Cn1ccnc1SCC(=O)Nc1ccc2nc(SCC(=O)NC3CC3)sc2c1,78
13,Cc1ccccc1Nc1nnc(SCC(=O)NCc2ccco2)s1,11
14,NC(=O)c1c(NC(=O)c2cccs2)sc2c1CCCCCC2,22
15,Cc1cc(C(=O)Nc2sc3c(c2C#N)CCC3)no1,66
16,COc1cc2cc(C(c3nnnn3C3CCCC3)N3CCc4ccccc43)c(=O)[nH]c2cc1OC (configuration not stated),56
17,CCOC(=O)C1=C(O)/C(=C\c2ccc(CNC(=O)C(=O)Nc3ccccc3)o2)N=C1C,19
18,NC(=S)n1[nH]c(-c2ccc([N+](=O)[O-])cc2)c(N=Nc2ccc(O)cc2)c1=O,18
19,O=C1Nc2ccccc2SC(c2ccccc2)C1O (configuration not stated),46
